# Reference: PubChem BioAssay (Tox21)
# Where “and” joins values, the source holds several entries; their conditions need not be identical. Equal entries are not always repeated. Results filed as inconclusive are left out. A call without a number means that no potency is given here. Some structures have more than one record in an assay (separate samples or runs), and their calls can disagree. Calls of active or inactive are those of the source. Unless noted, calls follow the shape of the dose curve; as a rule, active = well fitted curve in the direction sought with a large enough effect in the repeat runs; inconclusive = weak or mixed curves; inactive = no such curve, though single readings can be large; an effect the other way counts as inactive or inconclusive.
# What was measured:
# [1] = qHTS assay to identify small molecule agonists of the RXR signaling pathway - cell viability counter screen (AID 1159529);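 also: HEK 293T cells carrying an RXR-alpha UAS beta-lactamase reporter; series mostly up to about 77 µM; nearly all actives have a fitted effect of over 50% in size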
# In short: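 In this parallel viability measure, GeneBLAzer RXR-alpha HEK 293T cells (2% charcoal-stripped FBS) were given a 5 hr preincubation, treated with compounds 16 hr at 37 C, and read by CellTiter-Glo luminescence.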
# [2] = qHTS assay to identify small molecule antagonists of the retinoid acid receptor (RAR) signaling pathway - cell viability counter screen (AID 1159551); also: nearly all actives have a fitted effect of over 35% in size
# In short: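 In this counter screen, the RARE-luciferase line C3RL4 was exposed for 6 h at 37 C and 5% CO2 to compounds with retinol at 1 uM final. Cellular ATP, read by luminescence, served as the viability measure.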
# [3] = qHTS assay to identify small molecule antagonists of the retinoic acid receptor (RAR) signaling pathway (AID 1159552; also: nearly all actives have a fitted effect of over 50% in size)
# In short: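 C3RL4 RARE-luc cells, overnight plating; retinol 1 uM final added right after compound; 6 hr 37 C; luciferase read at 30 min RT.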
# [4] = qHTS assay to identify small molecule antagonists of the estrogen related receptor (ERR) signaling pathway from Tox21 library - cell viability counter screen (AID 1224834); also: nearly all actives have a fitted effect of over 30% in size
# In short: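 Counter screen run in ERR cells (2,000 cells/well): cells pre-incubated 6 h, then treated with compounds for 17.5 h at 37 C. Fluorescence was read 30 min after CellTiter-Fluor addition.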
# [5] = target: Luciferin 4-monooxygenase (Photinus pyralis) (UniProt P08659); assay: qHTS assay to identify small molecule inhibitors of firefly luciferase (AID 1224835); also: nearly all actives have a fitted effect of over 25% in size; also: potency is read from the fitted curve at half-maximal effect
# In short: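 Quantitative HTS format; KM concentrations of both substrates. Purified P. pyralis FLuc activity quantified from luminescence images.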
# [6] = qHTS assay to identify small molecule agonists of the constitutive androstane receptor (CAR) signaling pathway - cell viability counter screen (AID 1224836); also: series mostly up to about 92 µM; nearly all actives have a fitted effect of over 45% in size
# In short: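 Using CellTiter-Fluor, viability of HepG2 cells harbouring hCAR and CYP2B6-2.2kb was measured following 23 h incubation with a 15-concentration compound series plus PK11195 (0.75 uM final).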
# [7] = qHTS assay to identify small molecule antagonists of the constitutive androstane receptor (CAR) signaling pathway - cell viability counter screen (AID 1224837); also: series mostly up to about 92 µM; nearly all actives have a fitted effect of over 45% in size
# In short: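 CITCO at 50 nM final was added alongside compounds (15 concentrations) to double-stable hCAR/CYP2B6-2.2kb HepG2 cells. Following 23 hr at 37 C, cell viability was quantified by CellTiter-Fluor fluorescence intensity.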
# [8] = target: Nuclear receptor subfamily 1 group I member 3 (Homo sapiens) (UniProt Q14994); assay: qHTS assay to identify small molecule antagonists of the constitutive androstane receptor (CAR) signaling pathway (AID 1224838); also: nearly all actives have a fitted effect of over 40% in size
# In short: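 Inhibition of CITCO-driven (50 nM final) CYP2B6 reporter expression is measured in HepG2 cells stably carrying hCAR. Fifteen compound concentrations are applied for 24 h at 37 C, followed by luciferase luminescence.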
# [9] = target: Nuclear receptor subfamily 1 group I member 3 (Homo sapiens) (UniProt Q14994); assay: qHTS assay to identify small molecule agonists of the constitutive androstane receptor (CAR) signaling pathway (AID 1224839); also: nearly all actives have a fitted effect of over 15% in size; also: potency is read from the fitted curve at half-maximal effect; as to activation: series mostly up to about 92 µM
# In short: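 Double-stable HepG2 cells (hCAR, CYP2B6-2.2kb) seeded 4 h before compound addition. Exposure 24 h with 0.75 uM PK11195 final. Luciferase detected by ONE-Glo.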
# [10] = qHTS assay to identify small molecule antagonists of the estrogen related receptor signaling pathway with the pleiotropic PPARgamma coactivator (PGC) from Tox21 10K library - cell viability counter screen (AID 1224840; active = well fitted cell-killing curve with a large enough effect in the repeat runs, not every such curve was filed as active; also: nearly all actives have a fitted effect of over 40% in size)
# In short: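 Readout: fluorescence intensity from CellTiter-Fluor after 30 min at 37 C/5% CO2. Preceded by 17.5 h treatment of PGC/ERR cells with DMSO-dissolved compounds, added 6 h post-seeding.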
# [11] = target: Thyrotropin receptor (Homo sapiens) (UniProt P16473); assay: qHTS assay to identify small molecule agonists of the thyroid stimulating hormone receptor (TSHR) signaling pathway (AID 1224843; calls by dose curve; also: nearly all actives have a fitted effect of over 45% in size)
# In short: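 Using 15 concentrations per compound in triplicate, cAMP production was monitored in TSHR-HEK293 cells after 30 min compound incubation at RT; HTRF reagents followed, with fluorescence intensity recorded after 1 h.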
# [12] = qHTS assay to identify small molecule agonists of the hypoxia (HIF-1) signaling pathway - cell viability counter screen (AID 1224844; calls by dose curve; also: nearly all actives have a fitted effect of over 50% in size; also: potency is read from the fitted curve at half-maximal effect)
# In short: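 In this counter screen, HRE-bla ME-180 cell viability after 17 hrs of compound exposure at 37C was read by CellTiter-Glo luminescence, multiplexed with the beta-lactamase reporter measurement.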
# [13] = qHTS assay to identify small molecule agonists of the retinoic acid receptor (RAR) signaling pathway (AID 1159553); also: potency is read from the fitted curve at half-maximal effect
# In short: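 In this cell-based screen, 1,000 C3RL4 cells per well were cultured overnight, dosed with test chemicals in DMSO for 6 hr, and assessed for RARE luciferase luminescence.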
# [14] = qHTS assay to identify small molecule antagonists of the estrogen related receptor signaling pathway with the pleiotropic PPARgamma coactivator (PGC) from Tox21 10K library (AID 1224841; call rule not given here; also: series mostly up to about 92 µM; actives are mostly falling curves and most rising ones were filed inactive; nearly all actives have a fitted effect of over 50% in size)
# In short: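 One-Glo luminescence, measured after half an hour at room temperature, quantified reporter output of PGC/ERR cells. These had been plated at 2,000 per well, incubated 6 h, dosed with compounds in DMSO, then kept 18 h at 37 C.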
# [15] = qHTS assay to identify small molecule agonists of the estrogen related receptor signaling pathway with the pleiotropic PPARgamma coactivator (PGC) from Tox21 10K library (AID 1224842); also: nearly all actives have a fitted effect of over 15% in size; also: potency is read from the fitted curve at half-maximal effect
# In short: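 PGC/ERR reporter cells (NTP line) were seeded 2,000 per well, rested 6 h at 37 C/5% CO2, then pin-dosed with compounds in DMSO for 18 h at 37 C; luciferase read by One-Glo luminescence after 30 min at room temperature.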
# Thyrotropin receptor (Homo sapiens), sequence (P16473 whole entry, looked up): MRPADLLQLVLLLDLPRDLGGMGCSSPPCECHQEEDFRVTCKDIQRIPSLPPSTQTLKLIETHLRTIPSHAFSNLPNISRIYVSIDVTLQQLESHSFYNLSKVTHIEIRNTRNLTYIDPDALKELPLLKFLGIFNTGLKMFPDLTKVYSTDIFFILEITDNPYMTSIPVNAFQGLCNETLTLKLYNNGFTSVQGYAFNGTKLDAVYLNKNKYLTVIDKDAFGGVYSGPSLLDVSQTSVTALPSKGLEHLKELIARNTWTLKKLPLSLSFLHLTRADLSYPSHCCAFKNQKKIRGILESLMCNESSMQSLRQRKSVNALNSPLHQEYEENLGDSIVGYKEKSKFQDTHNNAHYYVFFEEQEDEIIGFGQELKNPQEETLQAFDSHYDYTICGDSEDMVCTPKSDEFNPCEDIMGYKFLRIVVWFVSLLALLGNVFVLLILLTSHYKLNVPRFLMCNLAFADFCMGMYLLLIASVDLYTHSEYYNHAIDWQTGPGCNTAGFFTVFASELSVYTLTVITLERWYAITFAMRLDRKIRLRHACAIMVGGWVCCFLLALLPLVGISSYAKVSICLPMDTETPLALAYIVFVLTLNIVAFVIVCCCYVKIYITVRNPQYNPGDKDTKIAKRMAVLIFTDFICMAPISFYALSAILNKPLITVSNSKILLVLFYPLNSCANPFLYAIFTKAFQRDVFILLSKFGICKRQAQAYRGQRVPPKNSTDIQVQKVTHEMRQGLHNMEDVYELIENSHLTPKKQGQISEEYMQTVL
# Luciferin 4-monooxygenase (Photinus pyralis), sequence (P08659 whole entry, looked up): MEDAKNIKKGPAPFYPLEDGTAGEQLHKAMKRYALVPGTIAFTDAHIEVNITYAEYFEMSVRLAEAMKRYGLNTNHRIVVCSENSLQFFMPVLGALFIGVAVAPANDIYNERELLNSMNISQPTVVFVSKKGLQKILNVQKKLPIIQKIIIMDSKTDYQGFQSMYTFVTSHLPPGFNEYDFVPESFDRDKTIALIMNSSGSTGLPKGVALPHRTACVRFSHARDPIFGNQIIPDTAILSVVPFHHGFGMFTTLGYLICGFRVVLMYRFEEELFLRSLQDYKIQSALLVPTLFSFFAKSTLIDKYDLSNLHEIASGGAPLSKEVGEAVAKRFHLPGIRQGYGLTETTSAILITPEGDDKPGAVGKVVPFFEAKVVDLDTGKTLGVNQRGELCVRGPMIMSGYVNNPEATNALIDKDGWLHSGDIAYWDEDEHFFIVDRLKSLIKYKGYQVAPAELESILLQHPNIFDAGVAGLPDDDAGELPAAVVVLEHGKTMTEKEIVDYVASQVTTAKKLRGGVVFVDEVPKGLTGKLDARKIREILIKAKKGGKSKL
# Nuclear receptor subfamily 1 group I member 3 (Homo sapiens), sequence (Q14994 whole entry, looked up): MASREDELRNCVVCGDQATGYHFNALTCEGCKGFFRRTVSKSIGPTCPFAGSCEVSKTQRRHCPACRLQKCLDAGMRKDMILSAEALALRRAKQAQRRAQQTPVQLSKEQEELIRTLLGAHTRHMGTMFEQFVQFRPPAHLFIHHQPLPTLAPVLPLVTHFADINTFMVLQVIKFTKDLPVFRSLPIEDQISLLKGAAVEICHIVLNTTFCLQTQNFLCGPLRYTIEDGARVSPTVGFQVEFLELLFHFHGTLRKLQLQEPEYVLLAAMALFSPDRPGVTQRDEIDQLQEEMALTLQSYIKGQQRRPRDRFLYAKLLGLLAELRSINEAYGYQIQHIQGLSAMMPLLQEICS
smiles,measurement,setting,value
CCOC1Oc2ccc(OS(C)(=O)=O)cc2C1(C)C (stereo not drawn),Potency,[1],inactive
same,Potency,[2],inactive
same,Potency,[3],inactive
same,Potency,[4],inactive
same,Potency,[5],inactive
same,Potency,[6],inactive
same,Potency,[7],inactive
same,Potency,[8],inactive
same,Potency,[9],30.4 µM (active)
same,Potency,[10],inactive
same,Potency,[11],inactive
same,Potency,[12],inactive
CCOC(=O)COc1ccc(Cl)cc1Cl,Potency,[1],inactive
same,Potency,[2],inactive
same,Potency,[3],inactive
same,Potency,[5],35.6 µM (active)
same,Potency,[6],inactive
same,Potency,[7],inactive
same,Potency,[8],inactive
same,Potency,[10],inactive
same,Potency,[12],inactive
O=[N+]([O-])CCO,Potency,[1],inactive
same,Potency,[2],inactive
same,Potency,[13],inactive
same,Potency,[4],inactive
same,Potency,[5],inactive
same,Potency,[6],inactive
same,Potency,[8],inactive
same,Potency,[9],inactive
same,Potency,[10],inactive
same,Potency,[14],inactive
same,Potency,[15],inactive
same,Potency,[12],inactive
O=C(O)C(F)(F)C(F)(F)C(F)(F)C(F)(F)C(F)(F)C(F)(F)F,Potency,[1],inactive
same,Potency,[2],inactive
same,Potency,[13],inactive
same,Potency,[4],inactive
same,Potency,[7],inactive
same,Potency,[8],inactive
same,Potency,[10],inactive
same,Potency,[11],inactive
CON(C)C(=O)Nc1ccc(Br)cc1,Potency,[1],inactive
same,Potency,[2],inactive
same,Potency,[3],inactive
same,Potency,[5],inactive
same,Potency,[6],inactive
same,Potency,[8],inactive
same,Potency,[10],inactive
same,Potency,[11],inactive
same,Potency,[12],inactive
CC[C@H](O)C(C[C@H](C)N(C)C)(c1ccccc1)c1ccccc1,Potency,[1],inactive
same,Potency,[2],inactive
same,Potency,[3],inactive
same,Potency,[5],inactive
same,Potency,[6],inactive
same,Potency,[7],inactive
same,Potency,[8],inactive
same,Potency,[9],inactive
same,Potency,[10],inactive
same,Potency,[11],inactive
same,Potency,[12],inactive
CC(=O)OCC1=C(C(=O)O)N2C(=O)[C@@H](N)[C@H]2SC1,"activity change, negative = cytotoxicity",[1],-9.25% [at 15.8 µM] (inactive)
same,"activity change, negative = cytotoxicity",[2],0.328% [at 19 µM] (inactive)
same,"activity, negative = inhibition",[3],-17.1% [at 19 µM] (inactive)
same,Potency,[13],inactive
same,"activity change, negative = cytotoxicity",[7],5.22% [at 19 µM] (inactive)
same,"activity, negative = inhibition",[8],0.319% [at 19 µM] (inactive)
same,"viability change, negative = cytotoxic",[10],9.03% [at 19 µM] (inactive)
same,"activity, negative = inhibition",[14],-8.84% [at 19 µM] (inactive)
same,activation,[15],-2.61% [at 19 µM] (inactive)
same,activation,[11],9.8% [at 19 µM] (inactive)
same,"activity change, negative = cytotoxicity",[12],-17.2% [at 15.8 µM] (inactive)
Oc1ccc(Cc2ccc(O)cc2)cc1,Potency,[1],inactive
same,Potency,[2],inactive
same,Potency,[3],inactive
same,Potency,[5],40.2 µM (active)
same,Potency,[6],inactive
same,Potency,[7],inactive
same,Potency,[8],inactive
same,Potency,[9],54.9 µM (active)
same,Potency,[10],inactive
same,Potency,[14],inactive
same,Potency,[15],inactive
same,Potency,[11],inactive
same,Potency,[12],inactive
CCN[C@H](C)Cc1cccc(C(F)(F)F)c1,Potency,[1],inactive
same,Potency,[2],inactive
same,Potency,[3],inactive
same,Potency,[4],inactive
same,Potency,[5],inactive
same,Potency,[6],inactive
same,Potency,[7],inactive
same,Potency,[8],inactive
same,Potency,[9],inactive
same,Potency,[10],inactive
same,Potency,[11],inactive
same,Potency,[12],inactive
CCOC(=O)CC(SP(=S)(OC)OC)C(=O)OCC (stereo not drawn),Potency,[1],inactive
same,Potency,[2],inactive
same,Potency,[4],inactive
same,Potency,[5],35.6 µM (active) and 38.9 µM (active)
same,Potency,[6],inactive
same,Potency,[7],inactive
same,Potency,[8],inactive
same,Potency,[10],inactive
same,Potency,[11],inactive
same,Potency,[12],49 µM (active) and inactive
COP(=O)(OC)O/C(C)=C/C(=O)N(C)C,Potency,[1],inactive
same,Potency,[2],inactive
same,Potency,[3],inactive
same,Potency,[4],inactive
same,Potency,[7],inactive
same,Potency,[10],inactive
same,Potency,[14],inactive
same,Potency,[15],inactive
same,Potency,[11],inactive
same,Potency,[12],inactive
Cc1ccc(-c2nc3ccc(C)cn3c2CC(=O)N(C)C)cc1,Potency,[1],inactive
same,Potency,[2],inactive
same,Potency,[3],inactive
same,Potency,[13],23.7 µM (active)
same,Potency,[7],inactive
same,Potency,[8],inactive
same,Potency,[10],inactive
same,Potency,[14],inactive
same,Potency,[15],10.6 µM (active)
same,Potency,[11],inactive
same,Potency,[12],inactive
